Experimental data reported in PubChem BioAssay (EPA / NIEHS).
Active and inactive are the calls of the source. How the source made its calls: active means hit-call score of the fitted dose curve at least 0.9, where 1 is the maximum; inconclusive means response in the unintended direction; inactive means score below 0.9.

The molecules below were run against Peroxisome proliferator-activated receptor gamma (Homo sapiens) (UniProt P37231) (assay: OT_PPARg_PPARgSRC1_1440: Odyssey Thera (OT) 24-hour Protein-Complementation Assay for Peroxisome Proliferator-activated Receptor Gamma/ SRC-1 Co-activator (AID 2283388);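 further: nuclear to cytoplasmic ratio of reconstituted Venus YFP fluorescence in fixed imaged cells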).
Procedure: OT_PPARg_PPARgSRC1_1440 is a cell-based assay that uses HEK293T, a human kidney cell line, with measurements taken at 24 hours after chemical dosing in a 384-well plate.OT_PPARg_PPARgSRC1_1440 is one of one assay component(s) measured or calculated from the OT_PPARg_PPARgSRC1_1440 assay. It is designed to make measurements of protein fragment complementation, a form of binding reporter, as detected with fluorescence intensity signals by Protein-fragment Complementation technology.Data from the assay component OT_PPARg_PPARgSRC1_1440 was analyzed into 1 assay endpoint. This assay endpoint, OT_PPARg_PPARgSRC1_1440, was analyzed in the positive analysis fitting direction relative to DMSO as the negative control and baseline of activity. Using a type of binding reporter, measures of receptor for gain-of-signal activity can be used to understand the binding at the pathway-level as they relate to the gene PPARG. Furthermore, this assay endpoint can be referred to as a primary readout, because the performed assay has only produced 1 assay endpoint. To generalize the intended target to other relatable targets, this assay endpoint is annotated to the nuclear receptor intended target family, where the subfamily is non-steroidal.
The OT PPARg/SRC-1 assay assessed receptor-chemical interactions using a rapidly maturing, intensely fluorescent mutant of YFP known as Venus, rationally dissected into two separate fragments. The fragments were obtained as follows: first, fragments coding for YFP1 and YFP2 (corresponding to amino acid residues 1-158 and 159-239 of the full length YFP, respectively) were generated by oligonucleotide synthesis (Blue Heron Biotechnology), and then PCR mutagenesis was used to generate the mutant fragments IFP1 and IFP2. Fusion constructs were transfected into HEK293T cells with a (Gly4Ser)2 linker between the PPARg/SRC-1 and YFP fragment genes to facilitate complementation when interacting proteins bring fragments into close proximity. The construct is transiently transfected in HEK293T cells 48 hours prior to treatment with test compounds. Cells are seeded into optical quality 384-well poly-D-lysine coated plates in MEM alpha medium (Invitrogen) supplemented with 10 percent FBS (Gemini Bio-Products) 1 percent penicillin and 1 percent streptomycin, and grown in 37C incubator equilibrated to 5 percent CO2. Cells are allowed to adhere for 24 hours prior to treatment with compounds of interest or controls for 24 hours. Cells are fixed in 4 percent formaldehyde and stained with Draq5 (BioStatus) to identify cells and subcellular compartment boundaries prior to signal detection. 8 Images per well were acquired on an Evotec Opera at 2 wavelengths (488 and 635nm), and the ratio of fluorescence in the nucleus relative to fluorescence in the cytoplasm (N/C Ratio) in the 488nm channel was calculated for a minimum of 350 cells per image.

Peroxisome proliferator-activated receptor gamma (Homo sapiens), sequence (P37231 whole entry, looked up, the tested form may be a part): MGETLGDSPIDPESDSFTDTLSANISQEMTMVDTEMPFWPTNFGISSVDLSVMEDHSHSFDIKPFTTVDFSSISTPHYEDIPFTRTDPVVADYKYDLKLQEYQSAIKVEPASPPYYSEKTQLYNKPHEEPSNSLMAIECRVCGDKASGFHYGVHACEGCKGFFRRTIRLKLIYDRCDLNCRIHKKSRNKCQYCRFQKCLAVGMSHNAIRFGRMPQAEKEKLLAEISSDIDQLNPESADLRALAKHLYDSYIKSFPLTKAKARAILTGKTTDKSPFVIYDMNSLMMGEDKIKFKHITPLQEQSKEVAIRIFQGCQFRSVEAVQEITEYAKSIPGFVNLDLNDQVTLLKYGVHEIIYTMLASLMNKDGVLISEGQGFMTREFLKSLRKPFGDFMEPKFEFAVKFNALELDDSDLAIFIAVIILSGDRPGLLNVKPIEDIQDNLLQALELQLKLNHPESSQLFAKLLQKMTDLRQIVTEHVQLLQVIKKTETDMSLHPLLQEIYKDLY

**Q.** With Cc1nc(N(C)C)nc(OC(=O)N(C)C)c1C as the molecule, how does the outcome read?
**A.** inactive

**Q.** For CC(C)N1C(=O)N(c2ccccc2)CSC1=NC(C)(C)C, which outcome is on record?
**A.** inactive

**Q.** With O=c1n(Cl)c(=O)n(Cl)c(=O)n1Cl as the molecule, how does the outcome read?
**A.** inactive

**Q.** Nc1c(Cl)c(Cl)nc(C(=O)O)c1Cl was tested. Which outcome did it give?
**A.** inactive

**Q.** Which outcome does the source give for COC(=O)NS(=O)(=O)c1ccc(N)cc1 here?
**A.** inactive

**Q.** Which outcome does the source give for CN=C=S here?
**A.** inactive

**Q.** For CC1(C)C(C=C(Cl)Cl)C1C(=O)OC(C#N)c1cccc(Oc2ccccc2)c1 (stereo not given), which outcome is on record?
**A.** inactive

**Q.** For COc1ccc(-c2ccccc2)cc1NNC(=O)OC(C)C, which outcome is on record?
**A.** inactive

**Q.** CCOc1cc(C(C)(C)C)ccc1C1COC(c2c(F)cccc2F)=N1 (stereo not given) was tested. Which outcome did it give?
**A.** inactive

**Q.** For CNC(=O)N(C)c1nnc(C(C)(C)C)s1, which outcome is on record?
**A.** inactive

**Q.** For CCCCC(O)(Cn1cncn1)c1ccc(Cl)cc1Cl (stereo not given), which outcome is on record?
**A.** inactive

**Q.** For COCC(=O)N(c1c(C)cccc1C)C(C)C(=O)OC (stereo not given), which outcome is on record?
**A.** inactive

**Q.** For Cc1cc(C)nc(Nc2ccccc2)n1, which outcome is on record?
**A.** inactive

**Q.** For O=C(O)c1c(Cl)ccc2cc(Cl)cnc12, which outcome is on record?
**A.** inactive

**Q.** For CCCC(=NOCC)C1=C(O)CC(CC(C)SCC)CC1=O (stereo not given), which outcome is on record?
**A.** inactive

**Q.** Which outcome does the source give for CC(C)N1C(=O)c2ccccc2NS1(=O)=O here?
**A.** inactive

**Q.** For CC(C)C1(C)N=C(c2ncccc2C(=O)O)NC1=O (stereo not given), which outcome is on record?
**A.** inactive

**Q.** Which outcome does the source give for CCC(C)n1c(=O)[nH]c(C)c(Br)c1=O (stereo not given) here?
**A.** inactive

**Q.** With CCOC(=O)C(C)OC(=O)c1cc(Oc2ccc(C(F)(F)F)cc2Cl)ccc1[N+](=O)[O-] (stereo not given) as the molecule, how does the outcome read?
**A.** inactive

**Q.** How did the outcome turn out when CC1(C)CON(Cc2ccccc2Cl)C1=O was run?
**A.** inactive

**Q.** Which outcome does the source give for Cc1c(COC(=O)[C@@H]2[C@H](/C=C(\Cl)C(F)(F)F)C2(C)C)cccc1-c1ccccc1 here?
**A.** inactive

**Q.** With CO/N=C(/C1=NOCCO1)c1ccccc1Oc1ncnc(Oc2ccccc2Cl)c1F as the molecule, how does the outcome read?
**A.** inactive

**Q.** For CCSC(=O)N1CCCCCC1, which outcome is on record?
**A.** inactive

**Q.** Which outcome does the source give for Clc1nc(Cl)nc(Nc2ccccc2Cl)n1 here?
**A.** inactive

**Q.** How did the outcome turn out when OC(c1ccc(Cl)cc1)(c1ccc(Cl)cc1)C(Cl)(Cl)Cl was run?
**A.** inactive

**Q.** How did the outcome turn out when C=C(C)CN(CC)c1c([N+](=O)[O-])cc(C(F)(F)F)cc1[N+](=O)[O-] was run?
**A.** inactive

**Q.** COCc1cnc(C2=NC(C)(C(C)C)C(=O)N2)c(C(=O)O)c1 (stereo not given) was tested. Which outcome did it give?
**A.** inactive

**Q.** CCCCC(C#N)(Cn1cncn1)c1ccc(Cl)cc1 (stereo not given) was tested. Which outcome did it give?
**A.** inactive

**Q.** CCOc1nc(F)cc2nc(S(=O)(=O)Nc3c(Cl)cccc3Cl)nn12 was tested. Which outcome did it give?
**A.** inactive

**Q.** How did the outcome turn out when CCOP(=S)(OCC)Oc1nc(Cl)n(C(C)C)n1 was run?
**A.** inactive

**Q.** N#CN=C1SCCN1Cc1ccc(Cl)nc1 was tested. Which outcome did it give?
**A.** inactive

**Q.** With C=CCOC(=O)C(C)(C)OC(=O)c1cc(-n2c(=O)cc(C(F)(F)F)n(C)c2=O)ccc1Cl as the molecule, how does the outcome read?
**A.** inactive

**Q.** How did the outcome turn out when COC(=O)c1c(C(F)F)nc(C(F)(F)F)c(C2=NCCS2)c1CC(C)C was run?
**A.** inactive

**Q.** For Cc1cnc(C2=NC(C)(C(C)C)C(=O)N2)c(C(=O)O)c1 (stereo not given), which outcome is on record?
**A.** inactive

**Q.** With COC(=O)N(C(=O)N1CO[C@@]2(C(=O)OC)Cc3cc(Cl)ccc3C2=N1)c1ccc(OC(F)(F)F)cc1 as the molecule, how does the outcome read?
**A.** inactive

**Q.** How did the outcome turn out when Nc1cnn(-c2ccccc2)c(=O)c1Cl was run?
**A.** inactive

**Q.** For COc1cc(OC)nc(NC(=O)NS(=O)(=O)c2ncccc2OCC(F)(F)F)n1, which outcome is on record?
**A.** inactive

**Q.** With CCOP(=O)(OCC)Oc1nc(Cl)c(Cl)cc1Cl as the molecule, how does the outcome read?
**A.** inactive

**Q.** For CC(C)Nc1nc(Cl)nc(NC(C)C)n1, which outcome is on record?
**A.** inactive

**Q.** For N#Cc1c(Cl)cccc1Cl, which outcome is on record?
**A.** inactive
